This passage reports binding signal results from article PMC7862700, “An all-to-all approach to the identification of sequence-specific readers for epigenetic DNA modifications on cytosine”.

Experiment in all cases: DAPPL (digital affinity profiling via proximity ligation, sequencing); 10 mM Tris-HCl pH 7.5, 50 mM NaCl, 1 mM DTT, 4% glycerol, room temperature, 30 min; GST-TFs on glutathione beads, 16-mer random dsDNA library, 0.1% formaldehyde crosslink after washing; high values mean tight binding
What all share (conditions): protein: recombinant; tags: N-terminal GST; dsDNA, one strand shown

In one experiment the target is T1, FLI1 (Homo sapiens, UniProt Q01543 1-452).
T1 sequence: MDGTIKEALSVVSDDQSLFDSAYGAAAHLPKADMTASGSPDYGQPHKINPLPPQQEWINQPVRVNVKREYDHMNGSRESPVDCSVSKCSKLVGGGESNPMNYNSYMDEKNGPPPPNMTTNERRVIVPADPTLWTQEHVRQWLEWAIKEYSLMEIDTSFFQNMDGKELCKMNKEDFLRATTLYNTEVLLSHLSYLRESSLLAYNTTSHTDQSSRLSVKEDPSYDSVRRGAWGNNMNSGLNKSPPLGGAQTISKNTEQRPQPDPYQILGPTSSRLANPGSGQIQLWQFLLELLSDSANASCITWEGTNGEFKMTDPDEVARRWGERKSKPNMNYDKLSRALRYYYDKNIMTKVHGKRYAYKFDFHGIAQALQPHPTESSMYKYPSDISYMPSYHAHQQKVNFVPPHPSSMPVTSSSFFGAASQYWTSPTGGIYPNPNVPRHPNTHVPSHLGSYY
The essentials: (§1)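 Yeast served to express human transcription factors as GST fusions, which were then captured on glutathione beads and labelled with DNA barcodes. Pooled with a tag-only sample, they were incubated with 200 nmole of a 16-mer random double-stranded DNA library for 30 min at room temperature in Tris/NaCl/DTT/glycerol buffer, washed, crosslinked with 0.1% formaldehyde, ligated by proximity, amplified by PCR and sequenced. Dividing each hexamer's read frequency for a factor by its frequency for the tag-only sample gives the binding signal.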

The target in a further experiment is T2, ELK1 (Homo sapiens, UniProt P19419 1-428).
T2 sequence: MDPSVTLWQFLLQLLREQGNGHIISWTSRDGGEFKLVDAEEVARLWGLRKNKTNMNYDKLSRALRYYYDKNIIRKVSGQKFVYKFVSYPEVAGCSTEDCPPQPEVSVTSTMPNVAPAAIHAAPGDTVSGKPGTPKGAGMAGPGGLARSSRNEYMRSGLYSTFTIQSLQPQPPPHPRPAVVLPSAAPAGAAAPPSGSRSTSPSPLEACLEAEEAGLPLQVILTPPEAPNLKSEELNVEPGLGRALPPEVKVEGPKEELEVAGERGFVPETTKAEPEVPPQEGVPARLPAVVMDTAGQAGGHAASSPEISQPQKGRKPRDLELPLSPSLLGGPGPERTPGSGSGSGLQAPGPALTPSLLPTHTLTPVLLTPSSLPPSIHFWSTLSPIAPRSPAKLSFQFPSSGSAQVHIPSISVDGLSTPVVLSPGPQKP
The essentials: as §1

The target in another experiment is T3, GABPA (Homo sapiens, UniProt Q06546 1-454).
T3 sequence: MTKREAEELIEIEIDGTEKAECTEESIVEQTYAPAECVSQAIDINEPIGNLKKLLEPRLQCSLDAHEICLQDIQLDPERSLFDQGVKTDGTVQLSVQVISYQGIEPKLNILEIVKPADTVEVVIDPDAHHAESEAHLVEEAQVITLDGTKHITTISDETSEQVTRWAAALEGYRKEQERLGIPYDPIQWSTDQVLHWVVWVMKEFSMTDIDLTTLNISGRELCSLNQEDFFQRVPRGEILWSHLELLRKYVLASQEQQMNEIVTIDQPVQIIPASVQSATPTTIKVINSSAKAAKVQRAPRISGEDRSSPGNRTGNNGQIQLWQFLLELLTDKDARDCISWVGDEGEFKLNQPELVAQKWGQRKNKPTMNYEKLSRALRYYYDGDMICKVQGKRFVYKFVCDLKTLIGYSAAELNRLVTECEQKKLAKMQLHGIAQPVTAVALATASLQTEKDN
The method, boiled down: as §1

Another experiment has as its target T4, ERG (Homo sapiens, UniProt P11308 1-479).
T4 sequence: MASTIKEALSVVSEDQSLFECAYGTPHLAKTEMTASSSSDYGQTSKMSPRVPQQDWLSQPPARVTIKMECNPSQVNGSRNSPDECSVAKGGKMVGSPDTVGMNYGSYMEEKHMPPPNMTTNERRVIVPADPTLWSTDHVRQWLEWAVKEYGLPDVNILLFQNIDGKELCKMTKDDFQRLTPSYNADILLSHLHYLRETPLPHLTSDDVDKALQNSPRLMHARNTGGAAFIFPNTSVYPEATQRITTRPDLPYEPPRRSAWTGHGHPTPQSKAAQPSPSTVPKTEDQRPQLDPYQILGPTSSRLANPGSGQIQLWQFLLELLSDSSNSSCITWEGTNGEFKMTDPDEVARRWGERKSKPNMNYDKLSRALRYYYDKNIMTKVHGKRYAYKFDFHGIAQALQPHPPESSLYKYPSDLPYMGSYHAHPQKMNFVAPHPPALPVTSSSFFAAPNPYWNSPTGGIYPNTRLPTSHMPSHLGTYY
The method, boiled down:
as §1

A further experiment has as its target ELF1 (Homo sapiens, UniProt P32519 1-619). The essentials: as §1
Another experiment deals with T5, EHF (Homo sapiens, UniProt Q9NZC4 1-300).
T5 sequence: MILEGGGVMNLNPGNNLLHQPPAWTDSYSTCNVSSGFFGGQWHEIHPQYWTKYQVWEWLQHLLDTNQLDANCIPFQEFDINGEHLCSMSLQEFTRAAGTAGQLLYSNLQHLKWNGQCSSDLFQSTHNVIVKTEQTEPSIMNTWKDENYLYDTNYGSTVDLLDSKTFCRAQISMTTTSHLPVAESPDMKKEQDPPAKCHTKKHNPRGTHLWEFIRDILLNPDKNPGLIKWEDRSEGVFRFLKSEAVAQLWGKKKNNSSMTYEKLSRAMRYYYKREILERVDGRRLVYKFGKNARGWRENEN
The method, boiled down:
as §1

In another experiment the target is SPI1 (Homo sapiens, UniProt P17947 1-270). The essentials: as §1
A further experiment deals with SPIB (Homo sapiens, UniProt Q01892 1-262). The essentials: as §1
For another experiment, the target named is T6, ELK3 (Homo sapiens, UniProt P41970 1-407).
T6 sequence: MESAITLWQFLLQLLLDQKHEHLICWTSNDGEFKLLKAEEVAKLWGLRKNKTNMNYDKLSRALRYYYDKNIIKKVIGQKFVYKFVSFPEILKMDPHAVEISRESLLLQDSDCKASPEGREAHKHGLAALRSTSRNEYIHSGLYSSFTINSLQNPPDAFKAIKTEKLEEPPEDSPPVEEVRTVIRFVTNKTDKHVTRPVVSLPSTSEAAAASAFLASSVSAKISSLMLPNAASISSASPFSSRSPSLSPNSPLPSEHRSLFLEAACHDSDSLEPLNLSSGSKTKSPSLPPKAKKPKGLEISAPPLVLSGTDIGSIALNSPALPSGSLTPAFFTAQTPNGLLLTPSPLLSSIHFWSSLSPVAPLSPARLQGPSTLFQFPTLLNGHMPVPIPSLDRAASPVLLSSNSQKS
The essentials:
as §1

Sequence of ELF1 (P32519 whole entry): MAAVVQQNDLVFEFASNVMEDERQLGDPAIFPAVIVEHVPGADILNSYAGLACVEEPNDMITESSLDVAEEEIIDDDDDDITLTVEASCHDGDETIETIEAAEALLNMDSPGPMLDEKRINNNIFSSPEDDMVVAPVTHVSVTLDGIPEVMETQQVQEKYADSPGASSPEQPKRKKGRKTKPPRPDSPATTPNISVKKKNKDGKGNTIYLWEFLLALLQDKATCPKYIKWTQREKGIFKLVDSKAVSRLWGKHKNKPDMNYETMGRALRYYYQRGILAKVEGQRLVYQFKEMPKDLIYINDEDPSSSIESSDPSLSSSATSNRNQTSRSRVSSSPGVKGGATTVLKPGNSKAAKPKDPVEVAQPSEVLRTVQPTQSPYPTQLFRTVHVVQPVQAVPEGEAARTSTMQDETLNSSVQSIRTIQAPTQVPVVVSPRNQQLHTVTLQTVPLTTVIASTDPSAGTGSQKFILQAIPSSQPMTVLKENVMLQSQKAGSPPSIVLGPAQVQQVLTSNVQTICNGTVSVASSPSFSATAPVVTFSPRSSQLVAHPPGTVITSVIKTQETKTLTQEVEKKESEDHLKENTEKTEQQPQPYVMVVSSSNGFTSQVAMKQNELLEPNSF
Sequence of SPIB (Q01892 whole entry): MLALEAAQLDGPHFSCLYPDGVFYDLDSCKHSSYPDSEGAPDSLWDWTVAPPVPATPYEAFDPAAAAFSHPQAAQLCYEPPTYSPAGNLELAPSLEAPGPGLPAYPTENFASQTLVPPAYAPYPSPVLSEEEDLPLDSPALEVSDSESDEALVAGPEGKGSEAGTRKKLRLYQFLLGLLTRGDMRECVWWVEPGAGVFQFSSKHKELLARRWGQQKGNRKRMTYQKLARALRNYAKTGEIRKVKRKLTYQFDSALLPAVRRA

Turning to CTTCTC, the binding signal was 1.38 fold enrichment (6-mer frequency, TF over GST control) with FLI1; 1.39 fold enrichment (6-mer frequency, TF over GST control) in the experiment with ELK1; 1.39 fold enrichment (6-mer frequency, TF over GST control) with GABPA; 1.3 fold enrichment (6-mer frequency, TF over GST control) in the experiment with ERG; 1.41 fold enrichment (6-mer frequency, TF over GST control) in the experiment with ELF1; 1.37 fold enrichment (6-mer frequency, TF over GST control) with EHF. Also, the binding signal with SPI1 is 1.4 fold enrichment (6-mer frequency, TF over GST control); with SPIB, 1.34 fold enrichment (6-mer frequency, TF over GST control); in the experiment with ELK3 it was 1.39 fold enrichment (6-mer frequency, TF over GST control).
For CTTAGA, the binding signal with FLI1 is 1.13 fold enrichment (6-mer frequency, TF over GST control); with ELK1, 1.11 fold enrichment (6-mer frequency, TF over GST control); in the experiment with GABPA, 1.17 fold enrichment (6-mer frequency, TF over GST control); in the experiment with ERG, 1.09 fold enrichment (6-mer frequency, TF over GST control); with ELF1 it was 1.08 fold enrichment (6-mer frequency, TF over GST control); with EHF, 1.1 fold enrichment (6-mer frequency, TF over GST control). Moreover, the binding signal with SPI1 was 1.11 fold enrichment (6-mer frequency, TF over GST control); in the experiment with SPIB, 1.11 fold enrichment (6-mer frequency, TF over GST control); with ELK3, 1.02 fold enrichment (6-mer frequency, TF over GST control).
Turning to AAAACC, the binding signal is 1.12 fold enrichment (6-mer frequency, TF over GST control) in the experiment with FLI1; 1.05 fold enrichment (6-mer frequency, TF over GST control) with ELK1; 1.16 fold enrichment (6-mer frequency, TF over GST control) with GABPA; 1.13 fold enrichment (6-mer frequency, TF over GST control) with ERG; 1.21 fold enrichment (6-mer frequency, TF over GST control) with ELF1; 1.18 fold enrichment (6-mer frequency, TF over GST control) with EHF. For the same sequence, the binding signal with SPI1 was 1.27 fold enrichment (6-mer frequency, TF over GST control); in the experiment with SPIB it was 1.19 fold enrichment (6-mer frequency, TF over GST control); in the experiment with ELK3, 1.26 fold enrichment (6-mer frequency, TF over GST control).
Consider CTATAT, for which the binding signal with FLI1 is 1.38 fold enrichment (6-mer frequency, TF over GST control); with ELK1, 1.42 fold enrichment (6-mer frequency, TF over GST control); with GABPA it was 1.35 fold enrichment (6-mer frequency, TF over GST control); with ERG, 1.34 fold enrichment (6-mer frequency, TF over GST control); in the experiment with ELF1 it was 1.5 fold enrichment (6-mer frequency, TF over GST control); in the experiment with EHF it was 1.42 fold enrichment (6-mer frequency, TF over GST control). In addition, the binding signal in the experiment with SPI1 was 1.32 fold enrichment (6-mer frequency, TF over GST control); with SPIB, 1.47 fold enrichment (6-mer frequency, TF over GST control); with ELK3, 1.47 fold enrichment (6-mer frequency, TF over GST control).
Consider ATGATA, for which the binding signal was 1.22 fold enrichment (6-mer frequency, TF over GST control) with FLI1; 1.23 fold enrichment (6-mer frequency, TF over GST control) with ELK1; 1.16 fold enrichment (6-mer frequency, TF over GST control) with GABPA; 1.26 fold enrichment (6-mer frequency, TF over GST control) in the experiment with ERG; 1.24 fold enrichment (6-mer frequency, TF over GST control) in the experiment with ELF1; 1.32 fold enrichment (6-mer frequency, TF over GST control) with EHF. The binding signal with SPI1 is 1.2 fold enrichment (6-mer frequency, TF over GST control); with SPIB, 1.21 fold enrichment (6-mer frequency, TF over GST control); in the experiment with ELK3, 1.34 fold enrichment (6-mer frequency, TF over GST control).
Consider TCCCAT, for which the binding signal in the experiment with FLI1 was 1.36 fold enrichment (6-mer frequency, TF over GST control); with ELK1 it was 1.37 fold enrichment (6-mer frequency, TF over GST control); with GABPA it was 1.51 fold enrichment (6-mer frequency, TF over GST control); with ERG it was 1.45 fold enrichment (6-mer frequency, TF over GST control); with ELF1, 1.44 fold enrichment (6-mer frequency, TF over GST control); with EHF it was 1.43 fold enrichment (6-mer frequency, TF over GST control). The binding signal is 1.28 fold enrichment (6-mer frequency, TF over GST control) in the experiment with SPI1; 1.48 fold enrichment (6-mer frequency, TF over GST control) with SPIB; 1.47 fold enrichment (6-mer frequency, TF over GST control) with ELK3.
Consider GCGACT, for which the binding signal was 1.15 fold enrichment (6-mer frequency, TF over GST control) in the experiment with FLI1; 1.26 fold enrichment (6-mer frequency, TF over GST control) with ELK1; 1.13 fold enrichment (6-mer frequency, TF over GST control) with GABPA; 1.24 fold enrichment (6-mer frequency, TF over GST control) in the experiment with ERG; 1.22 fold enrichment (6-mer frequency, TF over GST control) with ELF1; 1.21 fold enrichment (6-mer frequency, TF over GST control) with EHF. Further, the binding signal with SPI1 is 1.2 fold enrichment (6-mer frequency, TF over GST control); in the experiment with SPIB, 1.33 fold enrichment (6-mer frequency, TF over GST control); in the experiment with ELK3 it was 1.25 fold enrichment (6-mer frequency, TF over GST control).
In the case of TATTAC, the binding signal in the experiment with FLI1 is 1.24 fold enrichment (6-mer frequency, TF over GST control); in the experiment with ELK1 it was 1.2 fold enrichment (6-mer frequency, TF over GST control); with GABPA, 1.09 fold enrichment (6-mer frequency, TF over GST control); with ERG, 1.16 fold enrichment (6-mer frequency, TF over GST control); with ELF1 it was 1.19 fold enrichment (6-mer frequency, TF over GST control); in the experiment with EHF, 1.19 fold enrichment (6-mer frequency, TF over GST control). Further, the binding signal with SPI1 is 1.12 fold enrichment (6-mer frequency, TF over GST control); with SPIB, 1.21 fold enrichment (6-mer frequency, TF over GST control); in the experiment with ELK3, 1.16 fold enrichment (6-mer frequency, TF over GST control).
